Laboratory results: PubChem BioAssay (Tox21)
Inconclusive results are not listed. Some compounds were tested as several samples or in several runs, with calls that do not always agree. Activity calls are given as the source filed them. Calls come from the whole dose curve; as a rule, active = well fitted curve in the direction sought with a large enough effect in the repeat runs; inconclusive = weak or mixed curves; inactive = no such curve, though single readings can be large; an effect the other way counts as inactive or inconclusive.

Experiments:
[1] = qHTS RealTime-Glo MT Cell Viability Assay in HEK293 cells - 16 hour (AID 1224872); note: nearly all actives have a fitted effect of over 50% in size; note: potency is the fitted concentration of half-maximal effect; for activity change, negative = cytotoxicity: top concentration of the series differs between compounds
How it was run: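 Homogeneous bioluminescent viability format in HEK293 cells (600 cells/well). Following 5 h at 37 C/5% CO2, 23 nL compound was pintooled; the signal was measured repeatedly during 40 h incubation.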

[2] = qHTS RealTime-Glo MT Cell Viability Assay in HepG2 cells - 8 hour (AID 1224873); note: nearly all actives have a fitted effect of over 55% in size
How it was run: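 HepG2 cells mixed with RealTime-Glo MT reagents (NanoLuc plus cell-permeant prosubstrate) were seeded at 600 cells/well, incubated 5 h at 37 C/5% CO2, then pinned with compounds in DMSO; nonlytic luminescence tracked viability during 40 h treatment.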

[3] = qHTS RealTime-Glo MT Cell Viability Assay in HEK293 cells - 40 hour (AID 1224874); conditions: RealTime-Glo luminescence; max response: stronger effect = lower value; note: nearly all actives have a fitted effect of over 50% in size; note: potency is the fitted concentration of half-maximal effect
How it was run: (§1)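 Nonlytic bioluminescent viability monitoring. HEK293 at 600 cells/well with reagent; 5 h settle; compound transfer by pintool; plates held at 37 C and read at set time points.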

[4] = A CellTox Green Cytotoxicity Assay to monitor cytotoxicity in HEK293 cells - 24 hour (AID 1224875); note: series mostly up to about 77 µM; nearly all actives have a fitted effect of over 45% in size
How it was run: (§2)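 Cytotoxicity was tracked continuously in HEK293 cells by a DNA-binding dye excluded from viable cells. Compounds were transferred in DMSO 5 h after seeding; fluorescence was recorded at intervals up to 40 h.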

[5] = A CellTox Green Cytotoxicity Assay to monitor cytotoxicity in HepG2 cells - 16 hour (AID 1224876); note: nearly all actives have a fitted effect of over 45% in size
How it was run: (§3)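 Real-time, homogeneous cytotoxicity readout: dead-cell DNA staining by CellTox Green in HepG2 monolayers, fluorescence measured at timed intervals up to 40 h of continuous compound exposure.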

[6] = qHTS RealTime-Glo MT Cell Viability Assay in HepG2 cells - 32 hour (AID 1224877); note: nearly all actives have a fitted effect of over 55% in size
How it was run: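 Cell number in HepG2 cultures estimated from NanoLuc luminescence generated by metabolic reduction of a prosubstrate by living cells. The homogeneous, nonlytic format allowed repeated reads at 0, 8, 16, 24, 32 and 40 h of compound exposure.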

[7] = A CellTox Green Cytotoxicity Assay to monitor cytotoxicity in HepG2 cells - 24 hour (AID 1224878); note: nearly all actives have a fitted effect of over 45% in size
How it was run: as §3

[8] = A CellTox Green Cytotoxicity Assay to monitor cytotoxicity in HepG2 cells - 40 hour (AID 1224879); note: nearly all actives have a fitted effect of over 40% in size
How it was run: as §3

[9] = qHTS RealTime-Glo MT Cell Viability Assay in HEK293 cells - 0 hour (AID 1224880); note: top concentration of the series differs between compounds; nearly all actives have a fitted effect of over 45% in size
How it was run: as §1

[10] = A CellTox Green Cytotoxicity Assay to monitor cytotoxicity in HEK293 cells - 32 hour (AID 1224881); note: nearly all actives have a fitted effect of over 40% in size
How it was run: as §2
% is set by controls: 0 for no effect and ±100 for the full control effect.

COc1ccc(C2C(=O)c3ccccc3C2=O)cc1
inactive: Potency [1] | Potency [2] | max response [3] 4.61% | Potency [4] | Potency [5] | Potency [6] | Potency [7] | Potency [8] | Potency [9]

Cc1ccc(Cl)cc1N
inactive: Potency [1] | Potency [2] | max response [3] 4.39% | Potency [4] | Potency [5] | Potency [6] | Potency [7] | Potency [8] | Potency [9] | Potency [10]

C1CCCCC1
inactive: Potency [1] | Potency [2] | max response [3] 1.11% | Potency [4] | Potency [5] | Potency [6] | Potency [7] | Potency [8] | Potency [9] | Potency [10]

COc1cc(OC)c2ccc(=O)oc2c1
inactive: Potency [1] | Potency [2] | max response [3] -23.1% | Potency [4] | Potency [5] | Potency [6] | Potency [7] | Potency [8] | Potency [9]

CC[C@H]1OC(=O)[C@H](C)[C@@H](O[C@H]2C[C@@](C)(OC)[C@@H](O)[C@H](C)O2)[C@H](C)[C@@H](O[C@@H]2O[C@H](C)C[C@H](N(C)C)[C@H]2O)[C@](C)(O)C[C@@H](C)C(=O)[C@H](C)[C@@H](O)[C@]1(C)O
inactive: Potency [1] | Potency [2] | max response [3] -19.4% | Potency [4] | Potency [5] | Potency [6] | Potency [7] | Potency [8]

CCCCCC
inactive: Potency [1] | Potency [2] | max response [3] 0.47% | Potency [4] | Potency [5] | Potency [6] | Potency [7] | Potency [8] | Potency [9]

c1ccc2sc(SSc3nc4ccccc4s3)nc2c1
inactive: activity change, negative = cytotoxicity [1] -1.01% [at 15.8 µM] | viability change, negative = cytotoxic [2] 2.86% [at 15.8 µM] | max response [3] 15.6% | activity change [4] 14.2% [at 15.8 µM, stronger effect = higher value] | cytotoxicity increase [5] 2.16% [at 15.8 µM] | activity change, negative = cytotoxic [6] 1.02% [at 15.8 µM] | cytotoxicity [7] 3.43% [at 15.8 µM] | cytotoxicity increase [8] 16.6% [at 15.8 µM]

CC(C(=O)O)c1ccc(C(=O)c2cccs2)cc1 (configuration not stated)
inactive: Potency [1] | Potency [2] | max response [3] 0.273% | Potency [4] | Potency [5] | Potency [6] | Potency [7] | Potency [8] | Potency [9] | Potency [10]

O=C1OC(=O)c2c(Br)c(Br)c(Br)c(Br)c21
inactive: Potency [1] | Potency [2] | max response [3] -18% | Potency [4] | Potency [5] | Potency [6] | Potency [7] | Potency [8] | Potency [9]

CCCCCCCCCCCCCCCCCC(=O)OCC(CC)CCCC (configuration not stated)
inactive: Potency [1] | Potency [2] | max response [3] 2.92% | Potency [4] | Potency [5] | Potency [6] | Potency [7] | Potency [8] | Potency [9]

CC(=O)OCC(=O)[C@@]1(OC(C)=O)[C@@H](C)C[C@H]2[C@@H]3C[C@H](F)C4=CC(=O)C=C[C@]4(C)[C@@]3(F)[C@@H](O)C[C@@]21C
inactive: Potency [1] | Potency [2] | max response [3] -24.6% | Potency [4] | Potency [5] | Potency [6] | Potency [7] | Potency [8]

Nc1ccc(N=Nc2ccc(N)cc2)cc1
inactive: Potency [1] | Potency [2] | max response [3] -7.32% | Potency [4] | Potency [5] | Potency [6] | Potency [7] | Potency [8] | Potency [9]

O=C(O)CCC(=O)c1ccc(-c2ccccc2)cc1
inactive: Potency [1] | Potency [2] | max response [3] 0.573% | Potency [4] | Potency [5] | Potency [6] | Potency [7] | Potency [8] | Potency [9]

Cc1ccc(NC(=O)N(C)C)cc1NC(=O)N(C)C
inactive: Potency [1] | Potency [2] | max response [3] -1.73% | Potency [4] | Potency [5] | Potency [6] | Potency [7] | Potency [8]

NC(=O)CCCCC(N)=O
inactive: Potency [1] | Potency [2] | max response [3] 1.27% | Potency [4] | Potency [5] | Potency [6] | Potency [7] | Potency [8] | Potency [9]

CCCCOCCOC(=O)c1cccnc1
inactive: Potency [1] | Potency [2] | max response [3] 0.954% | Potency [4] | Potency [5] | Potency [6] | Potency [7] | Potency [8] | Potency [9]

COc1ccc2nc(S(=O)Cc3ncc(C)c(OC)c3C)[nH]c2c1 (configuration not stated)
active: Potency [3] 19.3 µM
inactive: Potency [2] | max response [3] -10.3% | Potency [4] | Potency [5] | Potency [6] | Potency [7] | Potency [8]
21.6 µM (active) and inactive: Potency [1]

Cc1cn([C@H]2C[C@H](F)[C@@H](CO)O2)c(=O)[nH]c1=O
inactive: Potency [1] | Potency [2] | max response [3] 16.7% | Potency [4] | Potency [5] | Potency [6] | Potency [7] | Potency [8] | Potency [9] | Potency [10]

CN=C(N)NC(=O)Nc1c(C)cccc1C
inactive: Potency [1] | Potency [2] | max response [3] 5.93% | Potency [4] | Potency [5] | Potency [6] | Potency [7] | Potency [8] | Potency [9] | Potency [10]

CCC(C)(C)C(=O)O
inactive: Potency [1] | Potency [2] | max response [3] -0.784% | Potency [4] | Potency [5] | Potency [6] | Potency [7] | Potency [8] | Potency [9] | Potency [10]

CCOc1ncc(F)c(=O)[nH]1
inactive: Potency [1] | Potency [2] | max response [3] -0.726% | Potency [4] | Potency [5] | Potency [6] | Potency [7] | Potency [8] | Potency [9] | Potency [10]

CC(C)COC(=O)COc1cc(Cl)c(Cl)cc1Cl
inactive: Potency [1] | Potency [2] | max response [3] -15.9% | Potency [4] | Potency [5] | Potency [6] | Potency [7] | Potency [8] | Potency [9] | Potency [10]
